Source: PubChem (several laboratories)
PostGolgi ctrl – yeast control strain growth, post-Golgi counter-screen; efflux-deficient yeast background strain, growth absorbance A615, 16 h; inhibition, % at 10 µM; actives 5% (n = 98,000)
sEH inh – inhibitors of human soluble epoxide hydrolase. recombinant human sEH enzymatic activity assay. inhibition, % at 2 µM. P34913. AID 707. actives 0.34% (n = 91,000); in the data active = inhibition above about 80%
sEH activator – activators of human soluble epoxide hydrolase | purified human sEH enzymatic activity, activator screen | activation, % at 2 µM | actives 0.04% (n = 91,000); in the data active = activation above about 37%
PostGolgi yeast – growth inhibition of a yeast mutant, post-Golgi transport screen. inhibition, % at 10 µM. post-Golgi transport phenotypic cell assay. actives 0.9% (n = 98,000);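 also: yeast cells grown in 1536-well plates; yeast grown about 18 h at 30C before absorbance read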
Cav32 inh – human Cav3.2 channel inhibition, primary screen; O95180; Cav3.2-expressing cells, Fluo-4 calcium fluorescence FDSS; hits give low values; B-score at 10 µM; actives 4% (n = 100,000);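 active = single-dose well whose peak fluorescence ratio is a statistical outlier from its plate by either plate-standardised score or position-corrected B-score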
An asterisk follows results filed as active. This is a sample that favours compounds with a hit; in the whole collection about 7.8% have one here. Rule as the data show it, unless noted: active = inhibition above about 30%; inactive = the rest.

Results for COc1ccc(S(=O)(=O)N2Cc3ccccc3CC2C(=O)Nc2nccs2)cc1 (stereo not given) ?
PostGolgi ctrl: 36*; sEH inh: 3; sEH activator: -4; PostGolgi yeast: -4; Cav32 inh: -1.1

What do the screens show for `COc1ccc(OC)c(NC(=O)CN(c2ccc(C(C)C)cc2)S(=O)(=O)c2c(C)noc2C)c1`?
PostGolgi ctrl: 6; PostGolgi yeast: -10; Cav32 inh: -4.5*

Results for COc1cccc(N2CCN(c3ncnc4c3[nH]c3ccccc34)CC2C)c1 (stereo not given) ?
PostGolgi ctrl: 44*; PostGolgi yeast: 7; Cav32 inh: -5.9*

How did CC[C@@H](C)CN1C(=O)N[C@@H](c2ccccc2)C(C(C)=O)=C1C do in these assays?
Cav32 inh: 0.19

What do the screens show for `CCOP(=O)(OCC)c1nc(-c2ccc(C)cc2)oc1N1CCOCC1`?
sEH inh: -18; sEH activator: 15; Cav32 inh: 0.02

How did CC(C)(C)c1nnc(NC(=O)NS(=O)(=O)c2ccccc2)s1 do in these assays?
PostGolgi ctrl: 16; sEH inh: 5; sEH activator: -4; PostGolgi yeast: -22; Cav32 inh: -0.051

Results for CCn1c(SCC(=O)N(C(C)C)C(C)C)nnc1-c1cc2ccccc2cc1O ?
PostGolgi ctrl: 46*; sEH inh: 3; sEH activator: -3; PostGolgi yeast: 2; Cav32 inh: 0.44

What do the screens show for `CN(c1ccccc1C(=O)N1CCN(c2ccccc2)CC1)S(C)(=O)=O`?
sEH inh: 9; sEH activator: -6; Cav32 inh: 0.54

How did c1ccc2c(N3CCCC3)nc(-c3ccncc3)nc2c1 do in these assays?
PostGolgi ctrl: 61*; sEH inh: 4; sEH activator: -5; PostGolgi yeast: 57*; Cav32 inh: 0.71

How did Cc1cc(C)cc(Nc2ncc3c(n2)CC(c2ccco2)CC3=O)c1 (stereo not given) do in these assays?
PostGolgi ctrl: 2; sEH inh: -2; sEH activator: 6; PostGolgi yeast: 5; Cav32 inh: -3.8

How did Cc1ccsc1C(=O)OCC(=O)NCc1ccc2c(c1)OCO2 do in these assays?
PostGolgi ctrl: -4; PostGolgi yeast: -3; Cav32 inh: 0.52

How did CCOC(=O)c1ccccc1NC(=O)c1cccc(F)c1 do in these assays?
PostGolgi ctrl: 5; sEH inh: 15; sEH activator: -14; PostGolgi yeast: 2; Cav32 inh: -1

Results for NS(=O)(=O)c1ccc(NC(=O)CSc2nnc(Cc3cccs3)n2-c2ccccc2)cc1 ?
PostGolgi ctrl: 34*; sEH inh: -9; sEH activator: 8; PostGolgi yeast: -8; Cav32 inh: -0.75

How did COc1ccc(S(=O)(=O)N2CCN(Cc3ccccc3)CC2)cc1 do in these assays?
PostGolgi ctrl: 3; sEH inh: -7; sEH activator: 9; PostGolgi yeast: 2; Cav32 inh: -0.0054

Results for O=C(CN1CCOCCOCCOCCOCC1)Nc1ccccc1 ?
sEH inh: 3; sEH activator: 0; Cav32 inh: 0.36

How did Cc1nc2cc(N3CCN(C)CC3)c(NC(=O)Cc3ccccc3)cc2c(=O)n1Cc1ccccc1 do in these assays?
PostGolgi ctrl: 29; sEH inh: 6; sEH activator: -6; PostGolgi yeast: 1; Cav32 inh: -7.3*

How did O=[N+]([O-])c1cc(S(=O)(=O)C(F)(F)F)ccc1Sc1nc2ccccc2s1 do in these assays?
PostGolgi ctrl: 92*; sEH inh: 2; sEH activator: -4; PostGolgi yeast: 41*; Cav32 inh: 0.52

How did COc1cccc(C2Nc3cc(Cl)c(S(N)(=O)=O)cc3S(=O)(=O)N2)c1 (stereo not given) do in these assays?
PostGolgi ctrl: 3; sEH inh: -10; sEH activator: 11; PostGolgi yeast: -1; Cav32 inh: -0.091

What do the screens show for `CCc1cccc(NS(=O)(=O)c2ccc3c(c2)oc(=O)n3C)c1`?
PostGolgi ctrl: 31*; PostGolgi yeast: -1

What do the screens show for `Cc1ccc(C)n1CCN1CCN(CC(=O)Nc2cc(C(F)(F)F)ccc2Cl)CC1`?
PostGolgi ctrl: 0; sEH inh: -1; sEH activator: 1; PostGolgi yeast: 2; Cav32 inh: -1.5

How did Cc1cc(C)cc(NC(=O)CSc2nc(N)c(NC(=O)c3cccs3)c(=O)[nH]2)c1 do in these assays?
Cav32 inh: 2.4

What do the screens show for `COc1ccc(-c2noc(-c3ccccc3C(=O)NCc3ccco3)n2)cc1OC`?
PostGolgi ctrl: 31*; sEH inh: -2; sEH activator: 1; PostGolgi yeast: -2

How did CC(C)N(Cc1nc(-c2ccc(Cl)cc2)no1)C(=O)C(c1ccccc1)c1ccccc1 do in these assays?
PostGolgi ctrl: 20; sEH inh: -21; sEH activator: 18; PostGolgi yeast: 0; Cav32 inh: -4.3*

What do the screens show for `O=C(OCCN1CCN(c2ncc(C(F)(F)F)cc2Cl)CC1)c1ccc(F)cc1`?
PostGolgi ctrl: 11; sEH inh: 10; sEH activator: -8; PostGolgi yeast: 6; Cav32 inh: -0.068

Results for N#CC(c1cccc(Cl)c1)c1ncc(C(F)(F)F)cc1Cl (stereo not given) ?
PostGolgi ctrl: 11; sEH inh: -4; sEH activator: 7; PostGolgi yeast: 8; Cav32 inh: -1.4

Results for CC(C)(C)c1cc(NC(=O)COc2ccc(Br)cc2)n(-c2ccccc2)n1 ?
PostGolgi ctrl: 37*; sEH inh: -7; sEH activator: 7; PostGolgi yeast: 4; Cav32 inh: -3

What do the screens show for `COc1ccc(CCNc2oc(COc3ccccc3F)nc2C#N)cc1OC`?
PostGolgi ctrl: 26; sEH inh: 12; sEH activator: -12; PostGolgi yeast: -3; Cav32 inh: -5.1*

How did CC(C)(C)c1ccc(C(=O)N2CCC(=O)N(C(CO)Cc3ccccc3)CC2)cc1 (stereo not given) do in these assays?
Cav32 inh: 0.034

Results for Cc1ccc(N(CC(=O)O)S(C)(=O)=O)cc1Cl ?
PostGolgi ctrl: -1; sEH inh: -2; sEH activator: 2; PostGolgi yeast: -5; Cav32 inh: 1.5

Results for COc1cccc(C(=O)NC(Cc2ccccc2)c2ccc3c(c2)OCCCO3)c1 (stereo not given) ?
PostGolgi ctrl: 0; sEH inh: 5; sEH activator: -6; PostGolgi yeast: 11; Cav32 inh: -0.89

What do the screens show for `COc1cc(N2CN=c3s/c(=C\c4ccccn4)c(=O)n3C2)cc(OC)c1OC`?
PostGolgi ctrl: -11; PostGolgi yeast: -2; Cav32 inh: -1.2

Results for OC12CCCCC1C(c1ccc3c(c1)OCO3)N(Cc1ccc(F)cc1)CC2 (stereo not given) ?
PostGolgi ctrl: 2; sEH inh: 15; sEH activator: -17; PostGolgi yeast: -2; Cav32 inh: -5.9*

How did CCCCN(CC)S(=O)(=O)c1ccc(C(=O)Nc2nnc(-c3cccs3)o2)cc1 do in these assays?
PostGolgi ctrl: 16; sEH inh: 0; sEH activator: 1; PostGolgi yeast: -3; Cav32 inh: -4.8*

What do the screens show for `CCOC(=O)C1=C(C)N=C2SC(C)C(=O)N2C1c1ccc(C(=O)OC)cc1` (stereo not given)?
PostGolgi ctrl: -5; sEH inh: 5; sEH activator: -4; PostGolgi yeast: -4; Cav32 inh: -7.5*

Results for Cc1ccc(-c2csc3ncnc(N4CCN(C(=O)c5ccccc5)CC4)c23)cc1 ?
PostGolgi ctrl: 32*; sEH inh: -2; sEH activator: 4; PostGolgi yeast: 7; Cav32 inh: -3.3
